Screening data deposited in PubChem BioAssay by National Center for Advancing Translational Sciences (NCATS).
GBA mod: human lysosomal glucosylceramidase modulation; actives 1.1% (n = 48,000); Potency, µM; purified enzyme, resorufin glucoside fluorescence (screen aimed at inhibitors), 20 min; in the data active means potency below about 15 µM; inconclusive means mostly about 16 µM to 33 µM;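 further: the screen sought inhibitors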
Target sequence (P04062 whole entry, looked up): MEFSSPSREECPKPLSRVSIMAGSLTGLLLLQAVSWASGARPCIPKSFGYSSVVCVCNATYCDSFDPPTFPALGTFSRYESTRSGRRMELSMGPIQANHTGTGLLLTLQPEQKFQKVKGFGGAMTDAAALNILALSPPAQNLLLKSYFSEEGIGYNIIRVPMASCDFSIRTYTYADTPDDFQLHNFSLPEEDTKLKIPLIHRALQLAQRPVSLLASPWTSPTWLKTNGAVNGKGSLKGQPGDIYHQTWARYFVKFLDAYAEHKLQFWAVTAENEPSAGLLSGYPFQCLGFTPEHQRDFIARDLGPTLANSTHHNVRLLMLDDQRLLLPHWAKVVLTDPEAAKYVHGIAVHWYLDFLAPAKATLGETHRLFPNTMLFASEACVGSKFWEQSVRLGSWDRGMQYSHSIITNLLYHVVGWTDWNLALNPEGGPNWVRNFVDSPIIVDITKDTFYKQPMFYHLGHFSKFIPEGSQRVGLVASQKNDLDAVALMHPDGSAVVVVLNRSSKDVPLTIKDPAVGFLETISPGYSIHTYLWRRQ
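Compounds titrated against 0.2 nM normal enzyme, 30 uM resorufin beta-D-glucopyranoside substrate, citrate/phosphate buffer with taurocholate and tween-20, pH 5.9. Reaction ran 20 min at room temperature; fluorescence (Ex 548/Em 600) gave AC50.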
FLuc inh: blocks Photinus pyralis firefly luciferase activity; P08659; purified firefly luciferase, luminescence, 8 min; AID 411; Potency, µM (doses to about 57.1 µM), for the others: at the top dose activity change, negative = inhibition, usual class: inhibitors; actives 2.2% (n = 72,000); further: on the % scale 0 is the no-effect control and ±100 the full control effect; nearly all actives have a fitted effect of over 40% in size
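Compounds were tested as concentration series (qHTS) against purified P. pyralis luciferase with luciferin and 10 uM ATP in 50 mM imidazole pH 7.2, 50 mM KCl, 7 mM MgCl2, 0.01% Tween 20, 0.05% BSA. Luminescence was read after 8 min at ambient temperature.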
PK Bst: modulators of Bacillus stearothermophilus pyruvate kinase. purified pyruvate kinase, luminescence ATP production; ribose 5-phosphate activator present at AC10. Potency, µM. actives 1.2% (n = 51,000). AID 361; in the data active means potency below about 11 µM; inconclusive means mostly about 12 µM to 25 µM;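 the screen sought inhibitors and activators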;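 further: scaled between full activation by ribose 5 phosphate and full inhibition by luteolin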
HEK293 cAMP ctrl: parental HEK293 cAMP activation (counter-screen). actives 2.5% (n = 73,000). parental HEK293 CNG cAMP sensor, membrane potential fluorescence. AID 938. Potency, µM (top dose mostly 57.1 µM), without a hit: at the highest dose activation, most hits filed as activators; further: % of control where 0% means no effect; nearly all actives have a fitted effect of over 55% in size
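Parental HEK 293 cells stably expressing a modified CNG channel (no TSHR) report cAMP rise as membrane depolarization. Membrane potential dye with 100 uM RO 20-1724 was loaded for 60 min at room temperature, then compound added for 30 min; fluorescence read at 590 nm.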
TSHR ag: TSH receptor (human) agonism; Potency, µM (highest dose often 57.1 µM), without a hit: at the top dose activation, usual class: activators; HEK293-CNG-TSHR cells (CNG channel as cAMP sensor), membrane potential dye, cAMP; P16473; actives 0.48% (n = 73,000); active means well fitted activation curve with a large enough effect in the main read-out, with a control signal flat, not every such curve was filed as active; inconclusive means small, poorly fitted or top-dose-only effect, or a change in a side signal; inactive means no such curve, though single readings can be large or run the other way; % of control where 0% means no effect;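 further: the control signal comes from parental cells without the receptor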
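HEK 293 cells stably expressing TSHR and a cAMP-gated CNG channel; parental CNG-only cells as counterscreen. Cells preloaded 60 min with membrane potential dye plus 100 uM RO 20-1724, then compound 30 min; fluorescence read at 590 nm.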
ERK AVP inh: blocks ERK signaling stimulated by vasopressin. actives 0.99% (n = 72,000). HEK293-V1b, vasopressin-stimulated pERK AlphaScreen. Potency, µM (series often up to 57.5 µM), inactives show at the top dose activity, negative = inhibition, usual class: inhibitors; further: on the % scale 0 is the no-effect control and ±100 the full control effect; nearly all actives have a fitted effect of over 55% in size
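Phosphorylated ERK1/2 detected via AlphaScreen bead proximity in lysates of V1b-expressing HEK293 cells given 25 nM vasopressin for 5 min after 30 min compound exposure (37 °C). AC50 from Hill equation; basal DMSO 0%, vasopressin 100%.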
* hit, by the source's call; i = inactive; ? = inconclusive; . = not tested or not shown; [ ] = another dose, or the depositor's remark. Only some compounds are listed: those with a hit (about 6.1% of all), similar ones and a draw of the others. Unless noted, the call rests on the fitted dose curve; in most records, active means well fitted curve in the direction sought with a large enough effect; inconclusive means small, poorly fitted or top-dose-only effect, or another doubt; inactive means no such curve, though single readings can be large; an effect the other way counts as inactive or inconclusive. Potency means the concentration at half of the fitted maximal effect.

SMILES | GBA mod | FLuc inh | PK Bst | HEK293 cAMP ctrl | TSHR ag | ERK AVP inh
C=C[C@]1(C)C[C@H](OC(=O)CO)[C@]2(C)C3C(=O)CC[C@]3(CC[C@H]2C)[C@H](C)[C@H]1O (stereo not given in full) | . | 1%[11.4 µM] | . | 3%[11.4 µM] | -6%[11.4 µM] | 23%[11.5 µM]
O=C(Cc1ccccc1)N1CCC(c2nc3ccccc3[nH]2)CC1 | >77 | 1% | >57 | 3% | 3%[11.4 µM] | 9%
CC(C)CO/N=C1/C[C@@H](O)[C@@H](O)[C@@H]2[C@@H]3C(=O)N(Cc4ccc5c(c4)OCO5)C(=O)[C@H]3CC[C@@H]12 | . | -2%[11.4 µM] | . | -3%[11.4 µM] | -3%[11.4 µM] | 24%[11.5 µM]
CCOC(C)(C)C | . | . | . | 15% | -7% | 7%
NC(=O)C1CCN(c2nc(-c3ccccc3)nc3c2oc2ccccc23)CC1 | 8.3* | -1% | >57 | -19% | . | -17%
COc1cc2[nH]c3c(N4CCN(c5ccccn5)CC4)ncnc3c2cc1OC | >77 | -29% | . | -5% | -7% | 25µM*
C/C(CCN1CCCCc2nc(C)c(C)cc21)=N\OC[C@@H](O)[C@@H]1O[C@@H]2OC(C)(C)O[C@@H]2[C@H]1O | . | 2%[11.4 µM] | . | 5%[11.4 µM] | 0%[11.4 µM] | -9%[11.5 µM]
CCCC(=O)Nc1ccc(NC(=O)c2ccccn2)cn1 | >77 | 20µM* | . | 29% | -3%[11.4 µM] | 14%
CC(C)(C)[Si](C)(C)c1c2c(nc3ccc(OCc4ccccc4)cc13)-c1cccc(=O)n1C2 | . | . | . | 8% | -3% | 26%
COc1cccc(C(=O)Nc2ccc3nc(N4CCN(c5ncccn5)CC4)cc(C)c3c2)c1OC | 8.7* | -1% | >57 | -12% | . | -12%
COC(=O)c1cccc(Nc2cc(C)nc(-c3ccccc3O)n2)c1 | . | -2%[25.5 µM] | >26 | . | . | .
Cc1cc(C(=O)NC2=NCCS2)cs1 | >77 | 16µM* | . | 4% | 1% | -4%
Nc1nc(N2CCOCC2)nc2ccccc12 | . | -1% | . | -15% | 5% | 3%
Cc1cc(N2CCN(c3ccccc3)CC2)n2nnnc2n1 | >77 | 0% | >57 | 2% | -5% | 9%
N#C/C(=C/c1ccc(N2CCCCCC2)o1)c1ccc(F)cc1 | >77 | -25% | . | -4% | -10% | 25µM*
CC1CN(C(=O)c2cccs2)CCN1C(=O)c1cccs1 (stereo not given) | >77 | 3% | >57 | 32µM* | ? | 3%
CCOc1ccc(OCC)c(NC(=O)CSc2nc3cccnc3n2C)c1 | >77 | -2% | . | 32µM* | ? | -26%
COc1ccc(N(CC(O)CN2CCCCC2)S(=O)(=O)c2ccc(C)cc2)cc1 (stereo not given) | . | 3% | >57 | 16% | 15% | -12%
c1cc(CSSCc2ccncc2)ccn1 | . | 0%[11.4 µM] | . | 10%[11.4 µM] | 17%[11.4 µM] | 8%[11.5 µM]
C=CC1=C(C)/C(=C/c2[nH]c(Cc3[nH]c(/C=C4\NC(=O)C(C)=C4C=C)c(C)c3CCC(=O)O)c(CCC(=O)O)c2C)NC1=O | . | . | . | . | . | -5%
Cc1ccc(C(=O)N2CCN(c3ccccc3)CC2)cc1C | . | -2% | . | 25µM* | ? | 52%
CC(=O)N1CCC2(CC1)CN(Cc1cc(C(F)(F)F)cc(C(F)(F)F)c1)C2 | . | 1%[11.4 µM] | . | -3% | 19% | -8%
COc1ccc(C(=O)Nc2cc(OC)ccc2OC)cc1 | >77 | 20µM* | . | 14% | 12% | -4%
O=C(CN1CCOCC1)Nc1ccc(-c2nc3ccccc3[nH]2)cc1 | . | 16µM* | i | 4% | 8% | 21%
O=C1CCC[C@@H](C(C(=O)OCc2ccccc2)C(=O)OCc2ccccc2)C1 | . | -1%[11.4 µM] | . | 8%[11.4 µM] | 16%[11.4 µM] | 10%[11.5 µM]
SMILES | GBA mod | FLuc inh | PK Bst | HEK293 cAMP ctrl | TSHR ag | ERK AVP inh
C/C(=C\C(=O)Nc1nccs1)c1ccccc1 | >77 | 25µM* | i | 3% | 1% | -8%
CCc1c(C)nc2cc(-c3cc(OC)cc(OC)c3)nn2c1N1CCCC1 | >77 | 1% | >57 | 20µM* | ? | 5%
CCOC(=O)c1ccc(NCc2nc3ccccc3[nH]2)cc1 | . | 16µM* | . | 22% | -1% | ?
COc1ccc(OC)c(NC(=O)c2cc3ccccc3o2)c1 | ? | -20% | . | 32µM* | ? | -6%
Cc1nc2ccccc2n1-c1nc(-c2ccco2)cc(C(F)(F)F)n1 | >77 | 1% | >57 | 3.2µM* | ? | -2%
CCCCOC(=O)Cn1c(=N)n(CCC)c2ccccc21 | 11* | 3% | >57 | ? | ? | -6%
O=C(c1ccco1)N1CCN(S(=O)(=O)c2ccc(C3CCCCC3)cc2)CC1 | >77 | 0% | >57 | 25µM* | ? | 24%
CCNc1nc(CC)nc2c1oc1ccccc12 | >77 | -3% | 5* | 7% | 11% | -17%
COc1ccc2[nH]cc(CCNc3nc(-c4c(C)noc4C)nc4ccccc34)c2c1 | . | -6%[2.29 µM] | . | -36% | ? | -11%
COc1ccc(-n2nc(C(=O)Nc3ccc4c(c3)OCO4)c3ccccc3c2=O)c(OC)c1 | >77 | 1% | >57 | ? | ? | 5%
Cc1c(C(=O)NCc2ccc3c(c2)OCO3)oc2ccccc12 | . | 1% | . | 25µM* | ? | 30%
Cc1ccc(-c2nc(-c3ccccc3)no2)c(Cl)c1 | . | 0.25µM* | . | ? | ? | 40%
COc1ccc(/C=N/n2c(N)nc3ccccc32)cc1OC | >77 | 6.3µM* | 8.4* | 20% | 10% | -26%
C=C(C)C1CC=C(C)C(OC(C)=O)C1 (stereo not given) | . | . | . | -8% | ? | 8%
O=C(O)/C=C\c1c2ccc(=O)c(O)c-2oc2c(O)c(O)ccc12 | . | -4%[11.4 µM] | . | 6%[11.4 µM] | 0%[11.4 µM] | ?
O=C1c2cccc3c(Cl)ccc(c23)C(=O)N1O | >77 | 0% | 5.1* | -55% | ? | -9%
CCN(CC)c1ccc2cc(NC(=O)CCC(=O)O)c(=O)oc2c1 | >77 | 16µM* | i | 1% | -13% | -2%
O=C(c1ccccc1)n1c(=S)nc2ccccn21 | . | 1.3µM* | 2.2* | . | . | .
CCOc1ccc2[nH]c(=O)c(CN(Cc3cccs3)Cc3nnnn3C(C)(C)C)cc2c1 | ? | 1% | >57 | 25µM* | ? | -1%
Cc1ccc(-n2nc(C(=O)NCc3ccco3)c3c4ccccc4n(C)c3c2=O)cc1 | >77 | 0% | >57 | 4µM* | ? | -9%
COc1ccc(C)cc1-n1nnnc1SCn1nnc2ccccc2c1=O | >77 | -37% | >57 | ? | ? | 14%
CC(CCc1ccccc1)NC(=O)c1cc2sccc2n1C (stereo not given) | . | . | . | 41% | 25µM* | .
